# Assay results: PubChem BioAssay (NCI)
# Compounds without any hit were thinned out: in the full panel of roughly 83,000, 20% have a hit.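 Treatment: one concentration, 48 hours, 96-well format. Scoring: percent growth, with anything below 10 considered active.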 Calls of active or inactive are those of the source.
# Test system: MDA-MB-468 breast
# Assay: NCI-60 one-dose screen, 48 h (100 = growth as untreated, 0 = no growth, -100 = all killed)
# Conditions: 10 µM unless noted
row,SMILES,growth
1,N#CC(=Nc1cccc(F)c1)C1=C(O)c2ccccc2C1=O,75.2% (inactive)
2,COc1ccc(/C=C(\C#N)c2cc3ccccc3n2C(C)=O)cc1,58.8% (inactive)
3,NC(N)=NS(=O)(=O)c1ccc(N=NC2C(=O)NN(c3ccccc3)C2=O)cc1 (stereo not drawn),96.6% (inactive)
4,COc1ccc(C2=C/C(=C\c3ccccc3O)C(=O)N2Cc2ccccc2)cc1,53.7% (inactive)
5,O=C(CSc1nnc(-c2ccccc2)o1)Nc1ccc(C(=O)/C=C/c2ccccc2)cc1,58.3% (inactive)
6,O=C(NCCCCCCNC(=O)c1c2c(nc3ccccc13)-c1cccnc1SC2)c1c2c(nc3ccccc13)-c1cccnc1SC2,90.4% (inactive)
7,COc1ccc(-c2nc(NN)c3c(C)nn(-c4ccc(F)cc4)c3n2)cc1,25.8% (inactive)
8,CC(C)C(NC(=O)CN)C(=O)O (stereo not drawn),104% (inactive)
9,OC1CCN(CCCOc2c3ccccc3nc3c2oc2ccccc23)CC1,-16.4% (active)
10,C[C@@H]1CC[C@@H]2[C@@H]1[C@H](OC(=O)c1ccc3ccccc3c1)[C@]1(C3CCCCC3)C[C@@H](OC(=O)CO)[C@@]2(C)O1,63.6% (inactive)
11,O=C([C@@H](COCc1ccccc1)N1C(=O)[C@@H](N2C(=O)OC[C@@H]2c2ccccc2)[C@H]1/C=C/c1ccccc1)N1CCC(CCN2CCCCC2)CC1,64.8% (inactive)
12,N#Cc1c(N)c(C(=O)c2ccc3c(c2)OCCO3)n2c1CCCC2,35.5% (inactive)
13,COc1ccc(-c2ccc3c(N4CCOC[C@@H]4C)nc(N4CCOC[C@@H]4C)nc3n2)cc1CO,-27.4% (active)
14,CCCCCCCCNC(=O)c1ccc(Cn2c(CCCC)nc3c(N)nc4ccccc4c32)cc1,-72.6% (active)
15,Nc1ncnc2c1ncn2C1OC(COC(c2ccccc2)(c2ccccc2)c2ccccc2)C(O)C1O (stereo not drawn),89% (inactive)
16,NC(N)=Nc1ccc(Oc2cccc(NC(N)=Nc3ccc(I)cc3F)c2)cc1,35.5% (inactive)
17,CCOC(=O)c1c(Cl)c2c(n1Cc1ccc(OC)cc1)-c1oncc1CCC2,101% (inactive)
18,N#CSCc1ccc(CSC#N)c(Cl)c1,44.1% (inactive)
19,CCN1C(=S)N(CC)C2Nn3c(s/c(=C4\C(=O)N(C)c5ccccc54)c3=O)=NC21 (stereo not drawn),11.7% (inactive)
20,CC1(C)N=C(N)N=C(N)N1c1cccc(CCCCc2ccccc2)c1,-57.7% (active)
21,COc1ccc2[nH]c(C(=O)OCc3ccc4c(Br)cc(Br)c(O)c4n3)cc2c1,-77.4% (active)
22,O=C1CS/C(=N/c2nnc(-c3ccc(O)cc3)s2)N1,116% (inactive)
23,CC1(O)CC(c2nc(-c3ccc4ccc(-c5ccccc5)nc4c3)c3c(N)nccn23)C1 (stereo not drawn),25% (inactive)
24,CCCCNc1cc(C(=O)O)cc(S(N)(=O)=O)c1Oc1ccccc1,94.1% (inactive)
25,CCOc1ccc(NC2=C(Cl)C(=O)c3nc(C)ccc3C2=O)cc1,-95.2% (active)
26,CN(C)CCNC(=O)c1cccc(-c2cnc3ccc(-c4ccc5c(c4)OCO5)nn23)c1,66.9% (inactive)
27,C=C(C)[C@@H]1CC[C@]2(COP(=O)(OCC)OCC)CC[C@]3(C)[C@H](CC[C@@H]4[C@@]5(C)CCCNC(C)(C)[C@@H]5CC[C@]43C)[C@@H]12,24.6% (inactive)
28,CCOC(=O)c1c(Nc2ccccc2)nn2c(-c3ccc(Cl)cc3)ccnc12,65.1% (inactive)
